TSHR agonist: TSH receptor (human) agonism | P16473 | HEK293-CNG-TSHR cells (CNG channel as cAMP sensor), membrane potential dye, cAMP | Potency, µM (doses to about 57.1 µM), hits mostly activators | hit rate 0.48% among 73,000 | AID 926; active means well fitted activation curve with a large enough effect in the main read-out, with a control signal flat, not every such curve was filed as active; inconclusive means small, poorly fitted or top-dose-only effect, or a change in a side signal; inactive means no such curve, though single readings can be large or run the other way; reference of the percent scale not stated here;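 further: the control signal comes from parental cells without the receptor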
Target sequence (P16473 whole entry, looked up): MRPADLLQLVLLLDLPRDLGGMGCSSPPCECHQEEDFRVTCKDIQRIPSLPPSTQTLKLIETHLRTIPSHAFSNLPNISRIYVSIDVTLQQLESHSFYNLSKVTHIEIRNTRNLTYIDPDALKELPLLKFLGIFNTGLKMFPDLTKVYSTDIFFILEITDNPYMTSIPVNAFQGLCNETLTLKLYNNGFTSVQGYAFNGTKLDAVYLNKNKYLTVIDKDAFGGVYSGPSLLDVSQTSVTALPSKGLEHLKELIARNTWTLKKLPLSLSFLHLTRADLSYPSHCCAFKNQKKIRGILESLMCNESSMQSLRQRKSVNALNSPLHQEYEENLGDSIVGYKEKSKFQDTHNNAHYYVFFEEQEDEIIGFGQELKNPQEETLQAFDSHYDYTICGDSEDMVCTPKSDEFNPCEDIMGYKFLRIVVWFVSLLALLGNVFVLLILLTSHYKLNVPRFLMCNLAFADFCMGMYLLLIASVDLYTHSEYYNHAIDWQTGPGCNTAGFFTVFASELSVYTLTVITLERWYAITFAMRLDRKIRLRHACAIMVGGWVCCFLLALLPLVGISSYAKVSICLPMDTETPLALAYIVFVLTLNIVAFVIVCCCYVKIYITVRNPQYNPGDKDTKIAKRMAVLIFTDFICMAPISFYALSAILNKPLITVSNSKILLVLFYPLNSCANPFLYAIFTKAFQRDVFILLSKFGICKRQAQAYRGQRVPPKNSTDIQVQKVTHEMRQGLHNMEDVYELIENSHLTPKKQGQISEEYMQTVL
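cAMP rise detected as CNG-channel membrane depolarization by fluorescent dye (emission 590 nm), 30 min after compound, following 60 min dye loading containing 100 uM RO 20-1724 at room temperature. Cells: TSHR/CNG HEK 293, with parental CNG HEK 293 as control.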
IkB sig inh: inhibitors of IkB signaling in ABC-DLBCL cells; ABC-DLBCL IkBa-CBG/CBR dual luciferase ratio, 4 h; response scale: scaled: untreated 0%, proteasome inhibitor 100%; Potency, µM (series often up to 57.1 µM); hit rate 0.04% among 110,000; AID 445; active means well fitted curve in the direction sought with a large enough effect in the signal ratio, not every such curve was filed as active; inconclusive means small, poorly fitted or top-dose-only effect, or a change in a side signal; the % refers to the signal ratio;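 further: the direction sought is a rising ratio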
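In this assay, an IκBα–CBG68 fusion accumulates when IKK-driven degradation is blocked; native CBR normalizes for cell number. OCI-Ly3 cells were treated 4 h with compound and doxycycline, then green and red light read after Chroma-Glo addition.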
HEK293 cAMP cs: parental HEK293 cAMP activation (counter-screen); hit rate 2.5% among 73,000; Potency, µM (doses to about 57.1 µM), usual class: activators; parental HEK293 CNG cAMP sensor, membrane potential fluorescence; AID 938; further: nearly all actives have a fitted effect of over 55% in size
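Parental HEK 293 cells stably expressing a modified CNG channel (no TSHR) report cAMP rise as membrane depolarization. Membrane potential dye with 100 uM RO 20-1724 was loaded for 60 min at room temperature, then compound added for 30 min; fluorescence read at 590 nm.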
CRE Fsk mod: alters forskolin-stimulated CRE reporter signaling in CHO cells; CHO CRE-bla reporter (cAMP response element driving beta-lactamase), forskolin EC10, beta-lactamase ratio; Potency, µM (highest dose often 38.2 µM), usual class: activators; hit rate 2.5% among 71,000; active means well fitted activation curve with a large enough effect in the signal ratio, with a control signal flat, not every such curve was filed as active; inconclusive means small, poorly fitted or top-dose-only effect, or effect the other way, or a change in a side signal; the % refers to the signal ratio
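Forskolin analogue NKH 477 at EC10 stimulated CRE-driven beta-lactamase in CHO cells alongside compound dilution series. Beta-lactamase was measured with CCF4, excitation 405 nm, emission ratio 460/530 nm.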
ERK AVP block: vasopressin-driven ERK pathway inhibition; HEK293-V1b, vasopressin-stimulated pERK AlphaScreen; Potency, µM (highest dose often 57.5 µM), usual class: inhibitors; hit rate 0.99% among 72,000; AID 995; further: nearly all actives have a fitted effect of over 55% in size
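Overnight-seeded V1b-HEK293 cells in 1% FBS got compound, then vasopressin (25 nM final, 5 min, 37C), then lysis buffer. AlphaScreen detection of phospho-ERK; activity normalized to basal and full-stimulation controls.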
parental cAMP: TSHR-independent cAMP elevation, counter-screen | shares compounds with TSHR agonist | parental HEK293 CNG biosensor, cAMP membrane potential fluorescence | activity change, negative = inhibition, % at 32.9 µM | 150 tested, under 10 active | AID 953
Numbers stand for hits; 0 = inactive; ? = inconclusive; - = no result given; [ ] = another dose, or the depositor's remark. Only some compounds are listed: those with a hit (about 3.6% of all), similar ones and a draw of the others. Unless noted, the call rests on the fitted dose curve; in most records, active means well fitted curve in the direction sought with a large enough effect; inconclusive means small, poorly fitted or top-dose-only effect, or another doubt; inactive means no such curve, though single readings can be large; an effect the other way counts as inactive or inconclusive.

SMILES	TSHR agonist	IkB sig inh	HEK293 cAMP cs	CRE Fsk mod	ERK AVP block	parental cAMP
O=C(Cn1nc(-c2ccccc2)ccc1=O)N1CCOCC1	0	0	0	0	0	-
OC(CCN1CCCCC1)(c1ccccc1)C1CCCCC1 (stereo unspecified)	-	-	-	-	0	-
COC(=O)C1=C(C)NC(=O)NC1c1cn(-c2ccccc2)nc1-c1cccs1 (stereo unspecified)	25µM	?	0	0	0	0
CCOc1cc(C(=O)N(C)c2ccccc2)cc(OCC)c1OCC	25µM	0	0	0	0	0
Cc1ccc(C(C)C)c(OCC(=O)Nc2ccc(N3CCN(S(C)(=O)=O)CC3)cc2)c1	0	0	0	0	0	0
Cn1nnnc1Sc1ncnc2scc(-c3ccc(F)cc3)c12	0	?	0	?	0	-
CCc1ccccc1NC1=NCC(=O)N1Cc1ccc(OC)cc1	7.9µM	0	0	0	0	0
COC(=O)c1cc(C(=O)OC)cc(N2C(=O)CC(Sc3nc(C)cc(C)n3)C2=O)c1 (stereo unspecified)	25µM	0	0	0	0	0
Cc1onc(-c2ccccc2Cl)c1C(=O)Nc1ccc(-n2nncc2-c2ccco2)cc1	6.3µM	?	0	0	0	0
Brc1ccc2nc(SCCOc3ccccc3)[nH]c2c1	-	0	-	-	-	-
Cc1cc(C)nc(N(C#N)CC(=O)N2CCC(C(N)=O)CC2)n1	-	0	0	0	0	0
CCOc1ccc(-n2nc(CO)c(C(=O)NCC(C)O)n2)cc1 (stereo unspecified)	-	0	-	-	-	-
COc1cc2c(N3CCOCC3)cc(O)c(CC(=O)Nc3ccccc3)c2cc1OC	32µM	0	0	0	0	0
Cc1oc(-c2ccc(F)cc2)cc1-c1nn2c(-c3ccco3)nnc2s1	?	0	?	0	0	-
Cc1cccc(NC(=O)CSc2nnc(-c3ccccc3)n2N)c1C	0[11.4 µM]	0	0	0	0	0
CN(C)C(=O)c1ccc(-c2cc(NCc3cccs3)ncn2)cc1	0	0[11.4 µM]	0	0	0	-
O=C1CC(c2ccco2)CC2=C1C(c1ccccc1)n1nc(C(F)(F)F)nc1N2 (stereo unspecified)	0.63µM	?	0	0	0	0
Cc1onc(-c2ccccc2)c1C(=O)N1CCCSC1=Nc1ccccc1	?	0	?	0	0	0
Cc1nn(C)c(C)c1S(=O)(=O)N(CC(=O)Nc1nccs1)c1ccc(C(C)C)cc1	7.9µM	0	0	0	0	0
Cc1occc1-c1nnc(SCC(=O)Nc2ccccc2)n1C(C)c1ccccc1 (stereo unspecified)	7.9µM	?	0	0	?	0
COc1ccc(-n2c(Cc3cccn3C)nnc2SCC(=O)Nc2cccc(F)c2)cc1	0	0	0	0	0	-
Cc1cc(SCNC(=O)c2ccccc2)ncn1	0	0	0	0	0	0
Cc1noc(/C=C/c2ccccc2F)c1S(=O)(=O)N1CCC(C(=O)NCc2ccco2)CC1	-	0	-	-	-	-
COc1cccc(NC(=O)C2CCN(C(=O)N3CC(C)Oc4ccccc43)CC2)c1 (stereo unspecified)	-	0	-	-	-	-
c1ccc(-n2cnc3cc(NCc4ccncc4)ccc32)cc1	0	0	0	?	?	0
SMILES	TSHR agonist	IkB sig inh	HEK293 cAMP cs	CRE Fsk mod	ERK AVP block	parental cAMP
CC(C)CCNC(=O)c1ccc2c(c1)NC(=O)C(CS(=O)(=O)Cc1ccc(F)cc1)N2 (stereo unspecified)	-	0	-	-	-	-
CN(Cc1ccco1)C(=O)Cn1c(=O)oc2cc(S(=O)(=O)NCc3ccccc3)ccc21	25µM	0	0	0	0	0
CCN(CC)S(=O)(=O)c1ccc(N2CCCCS2(=O)=O)cc1	-	0	-	-	-	-
CCOC(=O)c1ccc(NC(=O)c2ccc(CN3CCOCC3)cc2)cc1	-	0	0	0	32µM	0
COc1ccccc1N1CCN(C(c2ccc(F)cc2)c2nnnn2C(C)C)CC1 (stereo unspecified)	?	0	?	0	0	-
Cc1ccccc1-c1nc(CN2CCC(C(=O)N3CCN(c4ccccn4)CC3)CC2)c(C)o1	0	?	0	0	0	0
O=C1c2ccccc2C(=O)N1Cc1nc(-c2ccccc2)no1	0	0	0	?	0	0
CCSCCOC(=O)C1=C(C)N(C)C(=O)NC1c1cc(OC)ccc1OC (stereo unspecified)	25µM	0	0	0	?	0
O=C(Nc1ccc2c(c1)OC1(CCCC1)O2)C1CC1	0	0	0	0	0	-
C=CCC1(c2ccccc2)Oc2ccc(C)cc2-c2nc3cc(Cl)c(Cl)cc3nc21 (stereo unspecified)	0[11.4 µM]	-	0[11.4 µM]	-	0[11.5 µM]	-
Cc1oc2c(CN3CCOCC3)c(O)ccc2c(=O)c1-c1ccccc1	0	0	0	0	0	0
O=C(c1cnn2c(C(F)F)cc(-c3ccccc3)nc12)N1CCN2CCCC2C1 (stereo unspecified)	?	0	?	?	0	-
COc1cc(/C=N/n2c(SC)nnc(C(C)(C)C)c2=O)ccc1O	0	0	0	?	0	0
Cc1ccc2nc(SCC(=O)O)nc(C)c2c1	0	0	0	0	0	0
COc1ccc(C(C(=O)NC2CCCCC2)N(CC2CCCO2)C(=O)CNC(=O)c2ccco2)cc1 (stereo unspecified)	0	0	0	0	0	-
O=C(CN1CCN(C2CCCCC2)CC1)c1ccc2cc[nH]c2c1	0	0	0	0	-	-
Cc1cnc(NC(=O)c2ccc3c(c2)C(=O)N(Cc2ccco2)C3=O)s1	0	0	0	0	0	0
CC1=C(C)CS(=O)N(S(=O)(=O)c2ccc(Cl)cc2)C1 (stereo unspecified)	0	0	0	?	0	-
COc1ccc(C2/C(=C(\O)c3ccc(OC)c(Cl)c3)C(=O)C(=O)N2CCN(C)C)cc1 (stereo unspecified)	0	0	0	0	0	-
Cc1ccc(C)c(NC(=O)Cc2coc3cc(C)cc(C)c23)c1	-	0	-	-	-	-
CCn1cc(C(=O)N2CCN(c3ccc(OC)cc3)CC2)c(=O)c2cc(S(=O)(=O)N3CCOCC3)ccc21	-	0	-	-	-	-
CCOc1ccc(NC(=O)c2cnn3c(C(F)F)cc(-c4ccc(C)cc4)nc23)cc1	-	0	-	-	-	-
Cn1cccc1Cc1nnc(SCC(N)=O)n1CCc1ccccc1	0	0	0	0	0	0
COc1ccc(C2Nc3ccccc3C(=O)N2Cc2ccco2)cc1COc1ccc(NC(C)=O)cc1 (stereo unspecified)	0.63µM	0	0	0	0	0
Brc1ccc(Oc2nnnn2-c2ccccc2)cc1	25µM	0	0	0	0	0
COc1ccc(NC(=O)c2cc3c(=O)n(Cc4cccnc4)ccc3nc2C)cc1OC	-	0	-	-	-	-
